Data published in PubChem BioAssay (EPA / NIEHS).
Where “and” joins values, the source holds several entries; their conditions need not be identical. Equal values may be shown once. A structure can be active in one record and inactive in another. Calls of active or inactive are those of the source. The calls were made as follows: active = hit-call score of the fitted dose curve at least 0.9, where 1 is the maximum; inactive = score below 0.9.

Read-out: Cytochrome P450 (CYP1A2), CYP1A2 (gene 1544)
Test: LTEA_HepaRG_CYP1A2: Life Technologies and Expression Analysis (LTEA) Assay for Cytochrome P450 (CYP1A2) using HepaRG (AID 2283479);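 as to AC50: TaqMan qRT-PCR transcript level normalized to ACTB GAPDH and POLR2A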
Settings: mRNA level, 48 h; actives raise or lower the signal
How it was run: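 Assesses CYP1A2 mRNA in human HepaRG liver cells after 48 h chemical exposure at up to 100 uM. Values come from qRT-PCR with bidirectional curve fitting relative to DMSO.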

| SMILES | AC50 | outcome |
| --- | --- | --- |
| Clc1ccccc1-c1nnc(-c2ccccc2Cl)nn1 | 17.3 µM (active) |  |
| Oc1cc(Cl)ccc1Oc1ccc(Cl)cc1Cl |  | inactive |
| CCC(C)Nc1c([N+](=O)[O-])cc(C(C)(C)C)cc1[N+](=O)[O-] (stereo unspecified) |  | inactive |
| Oc1ccc(Cl)cc1Cc1ccccc1 |  | inactive |
| CNC(=O)/C=C(\C)OP(=O)(OC)OC |  | inactive |

Read-out: cysteine-aspartic acid protease (CASP8), CASP8 (gene 841)
Test: LTEA_HepaRG_CASP8: Life Technologies and Expression Analysis (LTEA) Assay for cysteine-aspartic acid protease (CASP8) using HepaRG (AID 2283480)
Settings: mRNA level, 48 h; actives raise or lower the signal
How it was run: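 Differentiated HepaRG cells in serum-free induction medium, 48 h exposure, eight-point half-log series from 100 uM in 0.5% DMSO, duplicates. CASP8 mRNA by qRT-PCR, normalized to ACTB, GAPDH, POLR2A; bidirectional fit versus DMSO.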

| SMILES | outcome | AC50 |
| --- | --- | --- |
| O=C(O)C(F)(F)C(F)(F)C(F)(F)C(F)(F)C(F)(F)C(F)(F)C(F)(F)F | inactive |  |
| CC(C)N(C(=O)COc1nnc(C(F)(F)F)s1)c1ccc(F)cc1 | inactive |  |
| OCCOc1ccccc1 | inactive |  |
| O=C(Nc1ccccc1)Nc1cnns1 | inactive |  |
| CNC(=O)CSP(=S)(OC)OC | inactive |  |
| ClC1C(Cl)C(Cl)C(Cl)C(Cl)C1Cl (stereo unspecified) | inactive |  |
| CCCN(CCC)c1c([N+](=O)[O-])cc(C(F)(F)F)cc1[N+](=O)[O-] | inactive |  |
| O=S(=O)(O)C(F)(F)C(F)(F)C(F)(F)C(F)(F)C(F)(F)C(F)(F)C(F)(F)C(F)(F)F | inactive | 34.5 µM (active) |
| CN1CSC(=S)N(C)C1 | inactive |  |
| CC1(c2ccc(Oc3ccccc3)cc2)OC(=O)N(Nc2ccccc2)C1=O (stereo unspecified) |  | 11.7 µM (active) |
| O=C1c2ccccc2C(=O)N1SC(Cl)(Cl)Cl | inactive |  |
| CCOC1Oc2ccc(OS(C)(=O)=O)cc2C1(C)C (stereo unspecified) | inactive |  |
| CC(C)(C)C(O)C(Oc1ccc(Cl)cc1)n1cncn1 (stereo unspecified) | inactive |  |
| COc1nn(CSP(=S)(OC)OC)c(=O)s1 | inactive |  |
| O=C(NC(=O)c1c(F)cccc1F)Nc1ccc(OC(F)(F)C(F)OC(F)(F)F)c(Cl)c1 (stereo unspecified) | inactive |  |
| O=C(O)CCCOc1ccc(Cl)cc1Cl | inactive |  |
| O=[N+]([O-])/N=C1\NCCN1Cc1ccc(Cl)nc1 | inactive |  |
| Clc1ccccc1-c1nnc(-c2ccccc2Cl)nn1 | inactive |  |
| Oc1cc(Cl)ccc1Oc1ccc(Cl)cc1Cl | inactive |  |
| CCC(C)Nc1c([N+](=O)[O-])cc(C(C)(C)C)cc1[N+](=O)[O-] (stereo unspecified) | inactive |  |
| Oc1ccc(Cl)cc1Cc1ccccc1 | inactive |  |
| CNC(=O)/C=C(\C)OP(=O)(OC)OC | inactive |  |

Read-out: Cytochrome P450 (CYP2B6), CYP2B6 (gene 1555)
Test: LTEA_HepaRG_CYP2B6: Life Technologies and Expression Analysis (LTEA) Assay for Cytochrome P450 (CYP2B6) using HepaRG (AID 2283481)
Settings: mRNA level, 48 h; actives raise or lower the signal
How it was run: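 Using 48 h treatment of HepaRG cells in serum-free induction medium, concentrations spanned half-log steps from 100 uM in 0.5% DMSO vehicle. CYP2B6 mRNA induction or loss is scored by qRT-PCR against DMSO.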

| SMILES | AC50 | outcome |
| --- | --- | --- |
| O=C(O)C(F)(F)C(F)(F)C(F)(F)C(F)(F)C(F)(F)C(F)(F)C(F)(F)F | 17.9 µM (active) and 3.15 µM (active) |  |
| CC(C)N(C(=O)COc1nnc(C(F)(F)F)s1)c1ccc(F)cc1 |  | inactive |
| OCCOc1ccccc1 | 50 µM (active) |  |
| O=C(Nc1ccccc1)Nc1cnns1 |  | inactive |
| CNC(=O)CSP(=S)(OC)OC | 23.1 µM (active) |  |
| ClC1C(Cl)C(Cl)C(Cl)C(Cl)C1Cl (stereo unspecified) | 758 nM (active) and 392 nM (active) |  |
| CCCN(CCC)c1c([N+](=O)[O-])cc(C(F)(F)F)cc1[N+](=O)[O-] | 50 µM (active) |  |
| O=S(=O)(O)C(F)(F)C(F)(F)C(F)(F)C(F)(F)C(F)(F)C(F)(F)C(F)(F)C(F)(F)F | 88.9 µM (active) [middle of 4 runs] |  |
| CN1CSC(=S)N(C)C1 |  | inactive |
| CC1(c2ccc(Oc3ccccc3)cc2)OC(=O)N(Nc2ccccc2)C1=O (stereo unspecified) | 8.83 µM (active) |  |
| O=C1c2ccccc2C(=O)N1SC(Cl)(Cl)Cl |  | inactive |
| CCOC1Oc2ccc(OS(C)(=O)=O)cc2C1(C)C (stereo unspecified) | 91.3 µM (active) |  |
| CC(C)(C)C(O)C(Oc1ccc(Cl)cc1)n1cncn1 (stereo unspecified) | 2.21 µM (active) and 3.37 µM (active) and 1.68 µM (active) |  |
| COc1nn(CSP(=S)(OC)OC)c(=O)s1 | 4.94 µM (active) |  |
| O=C(NC(=O)c1c(F)cccc1F)Nc1ccc(OC(F)(F)C(F)OC(F)(F)F)c(Cl)c1 (stereo unspecified) |  | inactive |
| O=C(O)CCCOc1ccc(Cl)cc1Cl | 15.2 µM (active) |  |
| O=[N+]([O-])/N=C1\NCCN1Cc1ccc(Cl)nc1 | 13.2 µM (active) |  |
| Clc1ccccc1-c1nnc(-c2ccccc2Cl)nn1 | 7.28 µM (active) |  |
| Oc1cc(Cl)ccc1Oc1ccc(Cl)cc1Cl | 17 µM (active) and 51 µM (active) | inactive |
| CCC(C)Nc1c([N+](=O)[O-])cc(C(C)(C)C)cc1[N+](=O)[O-] (stereo unspecified) | 3.52 µM (active) |  |
| Oc1ccc(Cl)cc1Cc1ccccc1 |  | inactive |
| CNC(=O)/C=C(\C)OP(=O)(OC)OC |  | inactive |
